# Reference: PubChem BioAssay AID1220 (Sanford-Burnham Center for Chemical Genomics, 2008)
# The whole screen tested about 190,000 compounds, of which about 1,300 (0.68%) were called active. Shown is part of a subset that was picked to be rich in actives. Unmarked numbers belong to inactive results. Cut-off read from the data, not from the text of the source: active = inhibition above about 50%; inactive = the rest.
# Target: Mannose-6-phosphate isomerase (Homo sapiens) (UniProt P34949)
# Experiment: human PMI inhibitors, high substrate, primary screen, biochemical, fluorescence intensity, high mannose 6-phosphate (AID 1220)
# Settings: recombinant PMI enzyme, coupled fluorescence intensity; at 20 µM; stronger effect = higher value
# Sequence of Mannose-6-phosphate isomerase (Homo sapiens) (P34949 whole entry, looked up): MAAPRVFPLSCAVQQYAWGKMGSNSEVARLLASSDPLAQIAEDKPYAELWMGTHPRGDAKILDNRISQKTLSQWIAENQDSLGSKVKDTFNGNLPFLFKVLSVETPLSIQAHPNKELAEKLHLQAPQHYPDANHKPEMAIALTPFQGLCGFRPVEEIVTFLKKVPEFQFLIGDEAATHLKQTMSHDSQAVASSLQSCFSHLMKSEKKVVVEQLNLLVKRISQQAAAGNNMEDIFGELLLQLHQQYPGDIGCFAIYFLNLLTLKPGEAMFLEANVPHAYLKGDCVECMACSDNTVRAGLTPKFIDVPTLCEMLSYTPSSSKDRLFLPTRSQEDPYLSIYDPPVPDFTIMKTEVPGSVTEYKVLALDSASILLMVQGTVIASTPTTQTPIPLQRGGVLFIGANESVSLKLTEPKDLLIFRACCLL
row,SMILES,inhibition
1,CCNC(=S)N/N=C/c1ccccc1[N+](=O)[O-],-1.5%
2,COc1cc(CNc2ccc(N3CCN(C(C)=O)CC3)cc2)ccc1OCc1ccc(F)cc1,27%
3,O=C1C=C(Nc2ccccc2)C(=O)c2ccccc21,57.5% (active)
4,COc1ccc(/C=N/NC(=O)c2nn(-c3ccccc3)c(=O)c3c(N)scc23)cc1,52.4% (active)
5,CCN(C(=O)c1ccc(NC(C)=O)cc1)c1ccccc1C,-3%
6,Cc1cc(N2CCN(C)CC2)nc2ccc(NC(=S)N3CCOCC3)cc12,23.9%
7,Oc1ccc(CNc2ccccc2F)c2cccnc12,73.8% (active)
8,O=C(NC1C=CS(=O)(=O)C1)c1ccccc1 (stereo not given),5.8%
9,COc1ccc(NC(C)=O)cc1NC(C)C(=O)Nc1ccc(F)cc1 (stereo not given),7%
10,CCOC(=O)C1CCN(C(=S)Nc2cc(C)ccc2C)CC1,7.3%
11,COC(=O)c1ccc(Sc2ccc(C)cc2)c(N)c1,9.7%
12,CCOc1ccc(Br)cc1/C=N/O,16.4%
13,O=C1C(Cl)=C(NCCCO)C(=O)c2ccccc21,2.8%
14,O=S(=O)(c1ccc(Br)cc1)N1CCN=C1SCc1cccnc1,0.3%
15,CCn1cc(C(=O)O)c(=O)c2cnc(N3CCNCC3)nc21,14.5%
16,COc1ccc(NC(=O)CN2CCN(CC(=O)Nc3ccc4c(c3)OCO4)CC2)cc1,0.8%
17,CN(C)c1ccc(/C=N/Nc2cc(N3CCOCC3)nc(N3CCOCC3)n2)cc1,60.4% (active)
18,Nc1c(S(=O)(=O)c2ccccc2)c2nc3ccccc3nc2n1C1CC1,0.4%

row,SMILES,inhibition
1,CC1=CC(=NOC(=O)c2cccc([N+](=O)[O-])c2)C=C(C)C1=O,19.6%
2,Cc1ccc(N(C(=O)Cn2nnc(-c3ccccc3)n2)C(C(=O)NC2CCCCC2)c2ccccn2)cc1C (stereo not given),6.5%
3,CCOC(=O)N1CCN(C(=O)CSc2ccc3nnc(-c4ccncc4)n3n2)CC1,8.4%
4,Cc1cccc(C(c2c(C)nn(-c3ccccc3)c2N)c2c(C)nn(-c3ccccc3)c2N)c1,16.3%
5,CN(C)CCCN(Cc1cc2cc3c(cc2[nH]c1=O)OCO3)C(=S)NCc1ccco1,30.6%
6,Cc1cccc(C)c1N(CC(=O)N1CCN(c2ccccc2F)CC1)S(C)(=O)=O,1.2%
7,COCc1c(C(=O)N/N=C/c2cccc3ccccc23)nnn1-c1nonc1N,-11.8%
8,Oc1ccc(C=NC2CCCCC2)c(O)c1,29%
9,COC(=O)c1ccc(C)c(N(CCO)CCO)c1,0.5%
10,Fc1ccc(N2CCN(C3=Nc4cccc5cccc3c45)CC2)cc1,32.1%
11,O=[N+]([O-])c1cc2oc3c(c2c(C=NCc2ccncc2)c1O)CCCC3,52.5% (active)
12,COc1ccc(NC(=O)c2ccco2)cc1N,58.3% (active)
13,CCC(=O)NC(c1ccc(C)cc1)c1cc([N+](=O)[O-])c2cccnc2c1O (stereo not given),54.5% (active)
14,Cc1cccc(C)c1NC(=O)C1=C(O)c2sccc2N(C)S1(=O)=O,2.2%
15,Cn1nnnc1NCc1ccc(Cl)cc1,-7.1%
16,O=C1C2C3C=CC(CC3)C2C(=O)N1/N=C/c1c(O)ccc2ccccc12 (stereo not given),70.3% (active)
17,COc1cccc2cc(-c3ccnc(N)n3)oc12,18.3%
